Target: T1, Serine/threonine-protein kinase 4 (Homo sapiens) (UniProt Q13043);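 also: mean inhibition of MST1, part of the GSK PKIS dataset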
T1 sequence (whole entry): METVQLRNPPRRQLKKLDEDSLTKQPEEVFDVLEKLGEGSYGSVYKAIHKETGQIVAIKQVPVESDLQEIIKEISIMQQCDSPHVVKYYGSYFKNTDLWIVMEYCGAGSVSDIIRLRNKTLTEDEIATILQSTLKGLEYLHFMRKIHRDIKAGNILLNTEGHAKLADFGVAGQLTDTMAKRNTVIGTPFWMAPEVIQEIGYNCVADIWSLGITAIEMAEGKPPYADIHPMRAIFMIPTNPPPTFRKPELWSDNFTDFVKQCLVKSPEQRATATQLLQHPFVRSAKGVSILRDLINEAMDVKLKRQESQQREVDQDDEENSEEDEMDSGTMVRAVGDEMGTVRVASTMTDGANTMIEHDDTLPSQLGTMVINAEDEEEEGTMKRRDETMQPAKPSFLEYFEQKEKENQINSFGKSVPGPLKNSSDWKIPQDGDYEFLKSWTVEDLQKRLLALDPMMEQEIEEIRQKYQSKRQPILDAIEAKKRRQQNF
Settings: at 1 µM

| Structure (SMILES) | inhibition |
| --- | --- |
| NS(=O)(=O)c1ccc(N/C=C2\C(=O)Nc3ccc4ncsc4c32)cc1 | 75.2% |
| CCn1c(-c2nonc2N)nc2c(C#CCN)ncc(OCCCN)c21 | 5.35% |
| COc1cc(C=NNc2ncnc3c2cnn3Cc2ccccc2)ccc1O | -2.3% |
| Fc1ccc(-c2ncn(C3CCNCC3)c2-c2ccnc(Oc3ccccc3)n2)cc1 | 1.85% |
| COc1cccc(COc2cc(-n3cnc4ccccc43)sc2C(N)=O)c1 | 2.62% |
| Nc1nonc1-c1nc2cnccc2n1C1CCCCC1 | 18.5% |
| COc1cc2c(cc1Nc1nc(Nc3ccsc3C(N)=O)c3cc[nH]c3n1)N(C(=O)CN(C)C)CCC2 | 8.27% |
| NS(=O)(=O)c1ccc(-c2ccc3c(NC(=O)C4CC4)n[nH]c3c2)cc1 | 5.91% |
| COc1cccc(-n2ncc3c(N/N=C/c4ccncc4)ncnc32)c1 | 12.8% |
| Cc1cc(-c2ccco2)cc(C)c1/C=C/c1cncc(-c2nn[nH]n2)c1 | 0.16% |
| CCn1c(-c2nonc2N)nc2c(C#CC(C)(C)O)ncc(OCC3CCNCC3)c21 | 16.3% |
| NC(=O)c1sc(-n2cnc3cc(C(F)(F)F)ccc32)cc1OCc1ccccc1Br | 2.83% |
| CCn1c(-c2nonc2N)nc2c(C#CC(C)(C)O)nc(O[C@@H](CN)c3ccccc3)cc21 | 15.9% |
| CCn1c(-c2nonc2N)nc2c(C#CC(C)(C)O)ncc(OC[C@@H]3CCCN3)c21 | 2.14% |

Target: T2, Serine/threonine-protein kinase 3 (Homo sapiens) (UniProt Q13188)
T2 sequence (whole entry): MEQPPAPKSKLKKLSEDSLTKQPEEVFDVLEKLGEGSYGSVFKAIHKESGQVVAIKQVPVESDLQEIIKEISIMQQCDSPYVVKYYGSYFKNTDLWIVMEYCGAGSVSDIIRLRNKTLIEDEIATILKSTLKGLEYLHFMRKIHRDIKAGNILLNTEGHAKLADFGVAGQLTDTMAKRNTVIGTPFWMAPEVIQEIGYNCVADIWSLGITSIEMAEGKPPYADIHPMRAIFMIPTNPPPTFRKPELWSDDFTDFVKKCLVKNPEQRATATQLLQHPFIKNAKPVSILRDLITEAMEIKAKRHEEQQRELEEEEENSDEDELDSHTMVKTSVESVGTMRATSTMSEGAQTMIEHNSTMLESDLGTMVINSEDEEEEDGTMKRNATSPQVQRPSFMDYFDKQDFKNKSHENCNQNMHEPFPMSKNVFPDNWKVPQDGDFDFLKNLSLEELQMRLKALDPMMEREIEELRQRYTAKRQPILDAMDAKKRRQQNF
Settings: at 0.1 µM

| Structure (SMILES) | inhibition |
| --- | --- |
| NS(=O)(=O)c1ccc(N/C=C2\C(=O)Nc3ccc4ncsc4c32)cc1 | 65.1% |
| CCn1c(-c2nonc2N)nc2c(C#CCN)ncc(OCCCN)c21 | 2.31% |
| COc1cc(C=NNc2ncnc3c2cnn3Cc2ccccc2)ccc1O | -4.05% |
| Fc1ccc(-c2ncn(C3CCNCC3)c2-c2ccnc(Oc3ccccc3)n2)cc1 | 1.01% |
| COc1cccc(COc2cc(-n3cnc4ccccc43)sc2C(N)=O)c1 | 0.35% |
| Nc1nonc1-c1nc2cnccc2n1C1CCCCC1 | -0.2% |
| NS(=O)(=O)c1ccc(-c2ccc3c(NC(=O)C4CC4)n[nH]c3c2)cc1 | 4.35% |
| COc1cccc(-n2ncc3c(N/N=C/c4ccncc4)ncnc32)c1 | 5.41% |
| Cc1cc(-c2ccco2)cc(C)c1/C=C/c1cncc(-c2nn[nH]n2)c1 | -0.6% |
| CCn1c(-c2nonc2N)nc2c(C#CC(C)(C)O)ncc(OCC3CCNCC3)c21 | 8.69% |
| NC(=O)c1sc(-n2cnc3cc(C(F)(F)F)ccc32)cc1OCc1ccccc1Br | 1.31% |
| CCn1c(-c2nonc2N)nc2c(C#CC(C)(C)O)nc(O[C@@H](CN)c3ccccc3)cc21 | 1.12% |
| CCn1c(-c2nonc2N)nc2c(C#CC(C)(C)O)ncc(OC[C@@H]3CCCN3)c21 | 0.87% |

Target: T2, Serine/threonine-protein kinase 3 (Homo sapiens)
Settings: at 1 µM

| Structure (SMILES) | inhibition |
| --- | --- |
| NS(=O)(=O)c1ccc(N/C=C2\C(=O)Nc3ccc4ncsc4c32)cc1 | 73.7% |
| CCn1c(-c2nonc2N)nc2c(C#CCN)ncc(OCCCN)c21 | 6.61% |
| COc1cc(C=NNc2ncnc3c2cnn3Cc2ccccc2)ccc1O | -0.82% |
| Fc1ccc(-c2ncn(C3CCNCC3)c2-c2ccnc(Oc3ccccc3)n2)cc1 | 2.48% |
| COc1cccc(COc2cc(-n3cnc4ccccc43)sc2C(N)=O)c1 | 1.4% |
| Nc1nonc1-c1nc2cnccc2n1C1CCCCC1 | 13.8% |
| NS(=O)(=O)c1ccc(-c2ccc3c(NC(=O)C4CC4)n[nH]c3c2)cc1 | 5.17% |
| COc1cccc(-n2ncc3c(N/N=C/c4ccncc4)ncnc32)c1 | 10.7% |
| Cc1cc(-c2ccco2)cc(C)c1/C=C/c1cncc(-c2nn[nH]n2)c1 | 0.69% |
| CCn1c(-c2nonc2N)nc2c(C#CC(C)(C)O)ncc(OCC3CCNCC3)c21 | 14.7% |
| NC(=O)c1sc(-n2cnc3cc(C(F)(F)F)ccc32)cc1OCc1ccccc1Br | 2.28% |
| CCn1c(-c2nonc2N)nc2c(C#CC(C)(C)O)ncc(OC[C@@H]3CCCN3)c21 | 2.41% |

Target: Serine/threonine-protein kinase 26 (Homo sapiens) (UniProt Q9P289)
Sequence (Q9P289 2-416 limits assumed): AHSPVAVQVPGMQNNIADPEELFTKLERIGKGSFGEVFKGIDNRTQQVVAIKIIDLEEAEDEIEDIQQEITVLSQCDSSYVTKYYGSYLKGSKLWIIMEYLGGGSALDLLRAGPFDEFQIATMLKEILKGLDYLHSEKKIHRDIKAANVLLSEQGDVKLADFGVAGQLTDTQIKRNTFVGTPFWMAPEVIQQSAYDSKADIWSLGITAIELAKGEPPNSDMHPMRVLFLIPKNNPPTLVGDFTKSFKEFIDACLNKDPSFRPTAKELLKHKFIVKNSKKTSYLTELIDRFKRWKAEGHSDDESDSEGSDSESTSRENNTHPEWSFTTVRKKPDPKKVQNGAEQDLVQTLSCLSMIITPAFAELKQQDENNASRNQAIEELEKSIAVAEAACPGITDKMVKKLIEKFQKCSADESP
Settings: at 0.1 µM

| Structure (SMILES) | inhibition |
| --- | --- |
| NS(=O)(=O)c1ccc(N/C=C2\C(=O)Nc3ccc4ncsc4c32)cc1 | 42.6% |
| CCn1c(-c2nonc2N)nc2c(C#CCN)ncc(OCCCN)c21 | 1.82% |
| COc1cc(C=NNc2ncnc3c2cnn3Cc2ccccc2)ccc1O | 1.58% |
| Fc1ccc(-c2ncn(C3CCNCC3)c2-c2ccnc(Oc3ccccc3)n2)cc1 | -0.85% |
| COc1cccc(COc2cc(-n3cnc4ccccc43)sc2C(N)=O)c1 | 1.25% |
| Nc1nonc1-c1nc2cnccc2n1C1CCCCC1 | 0.77% |
| COc1cc2c(cc1Nc1nc(Nc3ccsc3C(N)=O)c3cc[nH]c3n1)N(C(=O)CN(C)C)CCC2 | 1.14% |
| NS(=O)(=O)c1ccc(-c2ccc3c(NC(=O)C4CC4)n[nH]c3c2)cc1 | 0.02% |
| COc1cccc(-n2ncc3c(N/N=C/c4ccncc4)ncnc32)c1 | 0.95% |
| Cc1cc(-c2ccco2)cc(C)c1/C=C/c1cncc(-c2nn[nH]n2)c1 | 1.06% |
| CCn1c(-c2nonc2N)nc2c(C#CC(C)(C)O)ncc(OCC3CCNCC3)c21 | 0.23% |
| NC(=O)c1sc(-n2cnc3cc(C(F)(F)F)ccc32)cc1OCc1ccccc1Br | 1.54% |
| CCn1c(-c2nonc2N)nc2c(C#CC(C)(C)O)nc(O[C@@H](CN)c3ccccc3)cc21 | 1.22% |
| CCn1c(-c2nonc2N)nc2c(C#CC(C)(C)O)ncc(OC[C@@H]3CCCN3)c21 | 0.78% |

From ChEMBL document CHEMBL1961873, “Compounds: GSK PKIS; Assays: Nanosyn kinase panel” (2012)
